# Many of the other results were omitted from the sample, so hits are more common in it than they were.
# Shiga toxin inh – blocks Shiga toxin action in Vero cells. Vero cells, Shiga toxin protein synthesis inhibition reporter. inhibition, % at 38.7 µM. actives 9.2% (n = 290,000); in the data active = inhibition mostly above about 28%, no sharp cut-off; inactive = mostly below about 43%; note: 0% is about no effect
# Vaccinia Venus – vaccinia inhibition (Venus reporter). actives 0.46% (n = 330,000). Potency, µM (series often up to 36.5 µM), for the others: at the top dose activity change, negative = inhibition, usual class: inhibitors. AID 720580. Vaccinia virus Venus reporter expression, fluorescence; calls by dose curve; tested in A549 cells; note: potency is the fitted concentration of half-maximal effect; % is set by controls: 0 for no effect and ±100 for the full control effect; nearly all actives have a fitted effect of over 30% in size
# VACV mCherry inh – inhibitors of vaccinia virus infection (mCherry reporter signal); Potency, µM (doses to about 36.5 µM), for the others: top-dose activity change, negative = inhibition, usual class: inhibitors; actives 0.63% (n = 310,000); AID 720579; Vaccinia virus mCherry reporter infection, fluorescence; calls by dose curve; tested in A549 cells; note: potency is the fitted concentration of half-maximal effect; % is set by controls: 0 for no effect and ±100 for the full control effect; nearly all actives have a fitted effect of over 35% in size
# MARV entry inh – blocks Marburg virus binding to or entry into cells; Marburg virus pseudotyped entry inhibition, cell reporter; actives 1.8% (n = 300,000); Potency, µM (top dose mostly 37.8 µM), for inactives: at the top dose activity change, negative = inhibition, hits mostly inhibitors; calls by dose curve; tested in HEK293 cells; note: potency is the fitted concentration of half-maximal effect; % is set by controls: 0 for no effect and ±100 for the full control effect
# LASV entry inh – blocks Lassa virus binding to or entry into cells; Lassa virus pseudotype entry inhibition, cell reporter; Potency, µM (highest dose often 37.9 µM), for inactives: at the top dose activity change, negative = inhibition, most hits filed as inhibitors; actives 1.2% (n = 300,000); calls by dose curve; tested in HEK293 cells; note: potency is the fitted concentration of half-maximal effect; % is set by controls: 0 for no effect and ±100 for the full control effect; nearly all actives have a fitted effect of over 50% in size
# CHX counter – counter-screen hit for Shiga toxin inhibitors, cycloheximide. max response, %. cell reporter, cycloheximide protein synthesis inhibition counterscreen. actives 12% (n = 300,000). AID 2314; in the data active = max response mostly above about 13%, no sharp cut-off; inactive = mostly below about 14%; note: read at 38.3 µM for the half of the compounds with a filed dose; 0% is about no effect
# * hit, by the source's call; i = inactive; ? = inconclusive; . = no result given; + = active, no number; [ ] = dose if it differs, or a comment.
SMILES,Shiga toxin inh,Vaccinia Venus,VACV mCherry inh,MARV entry inh,LASV entry inh,CHX counter
Cc1oc(-c2ccc(C(=O)NCCC(C)C)cc2)nc1CS(=O)(=O)c1ccccc1,.,-10.3%,-8.8%,.,-5.8%[46.1 µM],.
O=C(Nc1ccccc1NC(=O)c1ccc(F)cc1)c1ccc(F)cc1,-3.1,.,.,.,.,-4.3
Cc1ccccc1COC(=O)c1nn(-c2ccccc2)nc1N,53.9*,4.0%,-8.8%,?,?,31.7*
CC(C)(C)NC(=O)CCc1nnc(Cc2c[nH]c3ccccc23)o1,20.5,.,.,.,.,12.1*
COc1cc(C=O)ccc1OC(=O)N1CCOCC1,-3.1,.,.,.,.,-7.8
Cc1cccc2sc(NC(=O)C3CCN(S(=O)(=O)c4cc([N+](=O)[O-])ccc4Cl)CC3)nc12,11.6,?,?,6.31µM*,?,17.0
Cc1ncsc1CCOC(=O)c1ccc(N2CCOCC2)c([N+](=O)[O-])c1,57.7,.,.,.,.,27.3
O=C(O)c1ccccn1,.,-11.0%,i,.,.,.
OCCNCCCOc1ccc(Cl)cc1Br,31.0,.,.,20.6µM*,-7.2%,13.2
CCOC(=O)c1cc2cc3ccccc3cc2[nH]1,150.2*,.,.,?,?,54.1*
Cc1cc(C)c2c(=O)cc(C(=O)NCCc3ccc(S(N)(=O)=O)cc3)oc2c1,.,-1.2%,5.6%,-10.4%[46.1 µM],-2.2%[46.1 µM],.
Cc1ccc(-c2noc(-c3cccnc3NCc3ccc(Cl)cc3)n2)cc1,.,5.5%,-7.5%,24.7%[46.1 µM],-1.9%[46.1 µM],.
COc1cc2nc(N3CCCN(C)CC3)nc(NC3CCN(C)C3)c2cc1OC (stereo unspecified),.,11.2µM*,?,.,.,.
COc1cc(C(F)(F)F)ccc1C(=O)NCCc1ccco1,80.1*,.,.,.,.,68.2*
COC(=O)C1CCN(Cc2ccc3c(c2)CN(C(=O)C(C)N2CCOCC2)CCO3)CC1 (stereo unspecified),.,-5.4%,-13.8%,.,.,.
O=C(Nc1ccc(CN2CCCCC2)cc1)Nc1ccccc1Cl,52.7*,.,.,.,.,32.5*
O=C(COc1cccc2c1CCNC2=O)Nc1ccc(F)cc1,.,-7.3%,i,23.8%,0.8%,.
CC(C)(C)N/N=C1\CC(c2ccccc2)Oc2ccccc21 (stereo unspecified),15.1,.,.,3.7%,-14.0%,9.9
COc1ccc(CCN(C)C(=O)c2cc(-c3ccccc3)nc3ccc(C)cc23)cc1OC,65.1*,.,.,.,.,25.6
Cc1ccccc1C(=O)Oc1cc(-c2ccc3c(c2)OCO3)cc(=O)c2c(C)oc(C)c12,.,59.9%,2.7%,4.9%[46.1 µM],14.3%[46.1 µM],.
CCCCn1nnnc1C(c1ccccc1)N1CCN(C(=O)C2CCCO2)CC1 (stereo unspecified),.,8.5%,14.3%,.,.,.
Cc1ccc(C(=O)N2CCN(c3ccccc3F)CC2)cc1NC(=O)c1nsc2ccccc12,.,-19.8%,-10.1%,.,?,.
Oc1ccc(/C=N/Nc2ccc(Cl)nn2)cc1O,35.9,.,.,.,.,39.2*
C=CC[n+]1c(-c2ccc(OC)c(OC)c2)csc1NNC(=O)Nc1ccccc1,-17.4,?,?,?,10.3µM*,-1.8
CCOC(=O)c1cc(S(=O)(=O)Nc2ccc(Br)c(C)c2)[nH]n1,.,-3.3%,-8.7%,.,27.2%[46.1 µM],.
SMILES,Shiga toxin inh,Vaccinia Venus,VACV mCherry inh,MARV entry inh,LASV entry inh,CHX counter
Cc1cc(C)c(C(=O)COC(=O)CCn2c(C)csc2=O)cc1C,.,-7.4%,-8.4%,?,0.0%,.
CCOCCc1nnc(NC(=O)c2cc(OC)c(OC)c(OC)c2)s1,-6.8,-14.5%,.,2.8%,14.3%,-2.5
CCN1C(=O)c2ccccc2S(=O)c2ccc(C(=O)N3CCN(c4ccc(F)cc4)CC3)cc21 (stereo unspecified),.,-6.7%,-0.8%,1.4%[46.1 µM],3.1%[46.1 µM],.
Cc1ccc(NC(=O)CNC(=O)c2ccco2)cc1Cl,36.4,-13.9%,-4.7%,19.2%,?,22.2*
O=S(=O)(Cc1ncc(C(F)(F)F)cc1Cl)c1ccccc1,51.0*,-9.4%,?,-23.5%[46.1 µM],?,44.5*
COc1cc2c(cc1OC)C(c1cc(OC)c(OC)cc1[N+](=O)[O-])N(C(C)=O)CC2 (stereo unspecified),16.3,-7.0%,i,.,.,1.8
Cc1ccc(S(=O)(=O)C2CS(=O)(=O)CC2O)cc1 (stereo unspecified),12.1,-10.6%,-8.8%,18.5%,7.3%,-6.3
COc1cccc(C(=O)Nc2nnc(C(C)C)s2)c1,46.7*,-7.2%,-15.0%,?,?,27.3*
Cc1ccc(-c2nc3ccccc3c(=O)n2CCCN2CCOCC2)cc1,53.6*,-8.2%,-10.0%,0.8%,-3.6%,15.1
NC(=O)c1ccccc1-c1nc(-c2ccccc2)no1,95.3*,.,.,2.6%,3.5%,44.1*
CCOCC(=O)Nc1ccc(-c2cn3cccnc3n2)cc1,4.6,-13.3%,-12.5%,?,24.6%,16.1
N[C@@H](Cc1cc(O)c(O)cc1O)C(=O)O,.,.,.,3.97µM*,.,.
CC(C)COc1ccc(-c2nn(-c3ccccc3)cc2CO)cc1,12.9,.,.,.,.,2.7
CC(C)COc1ccc(-c2nnc(-c3ccncc3)o2)cc1,110.8*,.,.,-26.6%,?,37.6*
Clc1ccc(OCc2nc(-c3ccncc3)no2)c(Br)c1,71.1*,-5.4%,-15.9%,?,-17.1%,40.3*
COc1ccsc1NC(=O)OCc1ccc(Cl)cc1,44.0*,0.1%,-4.7%,.,.,36.7*
O=C(NC1CCc2ccccc21)c1cc(COc2c(F)cccc2F)on1 (stereo unspecified),37.0,0.0%[7.34 µM],-0.5%[7.34 µM],.,.,21.0*
CCOc1ccc(/C=N/NC(=O)c2ccc(Cn3cc(Br)cn3)o2)cc1,+,-14.0%,-22.7%,?,16.1%,28.0*
O=C(Nc1cccc(C(F)(F)F)c1)N1CC2CCCN2c2ccccc21 (stereo unspecified),.,-8.6%,-1.3%,.,-5.5%[46.1 µM],.
CCc1ccc2nc3nc(C)cc(C)c3c(N)c2c1,90.8*,?,?,?,?,19.6*
O=C(N/N=C/c1cccnc1)c1cccc(N2CCCC2=O)c1,35.3,1.3%,i,-6.7%[46.1 µM],14.5%[46.1 µM],27.0*
NC(=O)Cn1c(=O)n(CCCCCC(=O)NCc2ccccc2Cl)c(=O)c2sccc21,.,-8.4%,-10.0%,16.0%[46.1 µM],-12.4%[46.1 µM],.
S=C(NC1CCCCC1)c1ccc2c(c1)OCO2,66.0*,.,.,?,3.8%,21.6*
CSc1nc2ccc(S(=O)(=O)N3CCCC3)cc2s1,25.0,.,.,-9.6%,13.8%,-2.4
O=C1OC2(c3ccc(O)cc3Oc3cc(O)ccc32)c2ccccc21,-6.2,.,.,.,.,-4.7
COc1ccc(NC(=O)c2ccco2)cc1NC(=O)c1ccc(Br)o1,12.3,.,.,-29.6%,-6.8%,0.7
CCc1cc(C(=O)Cc2ccccn2)c(O)cc1O,40.6,-9.3%,-7.1%,11.5%[46.1 µM],-15.4%[46.1 µM],6.8
CCOc1cc(/C=N/Nc2cccc(C(=O)O)c2)ccc1OCC(=O)N1CCCCC1,125.9*,-6.0%,-5.6%,?,-1.6%,69.8*
O=C1NC(=O)C(=Cc2ccc(Oc3ccc([N+](=O)[O-])cc3)cc2)C(=O)N1,23.7,-2.1%,-6.3%,-21.7%,2.6%,1.3

# Assay outcomes (PubChem BioAssay)
